# Data as given in PubChem BioAssay (EPA / NIEHS).
# The source made the active and inactive calls. How the source made its calls: active means hit-call score of the fitted dose curve at least 0.9, where 1 is the maximum; inactive means score below 0.9.
# Tests used:
# Settings in all cases: mRNA level, 48 h; actives raise or lower the signal
# [1] = read-out: Cytochrome P450 (CYP24A1), CYP24A1 (gene 1591); assay: LTEA_HepaRG_CYP24A1: Life Technologies and Expression Analysis (LTEA) Assay for Cytochrome P450 (CYP24A1) using HepaRG (AID 2283478)
# Procedure, shortened: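 qRT-PCR read-out: CYP24A1 transcript levels normalized to three housekeeping genes, bidirectional curve fits against 0.5% DMSO baseline. Human HepaRG cells treated 48 h with chemicals at eight concentrations from 100 uM in half-log steps.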
# [2] = read-out: Cytochrome P450 (CYP1A2), CYP1A2 (gene 1544); assay: LTEA_HepaRG_CYP1A2: Life Technologies and Expression Analysis (LTEA) Assay for Cytochrome P450 (CYP1A2) using HepaRG (AID 2283479)
# Procedure, shortened: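 HepaRG, 48 h exposure, top 100 uM, half-log 8-pt, 0.5% DMSO vehicle, duplicates. Readout: TaqMan qRT-PCR of CYP1A2 mRNA, housekeeping-normalized (ACTB/GAPDH/POLR2A). Gain/loss fit relative to DMSO baseline.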
# [3] = read-out: cysteine-aspartic acid protease (CASP8), CASP8 (gene 841); assay: LTEA_HepaRG_CASP8: Life Technologies and Expression Analysis (LTEA) Assay for cysteine-aspartic acid protease (CASP8) using HepaRG (AID 2283480)
# Procedure, shortened: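 qRT-PCR readout of CASP8 mRNA, normalized to three housekeeping genes, after 48 h chemical exposure of HepaRG cells; 8-point half-log series, top 100 uM, 0.5% DMSO vehicle. Bidirectional curve fitting against DMSO baseline.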
# [4] = read-out: Cytochrome P450 (CYP2B6), CYP2B6 (gene 1555); assay: LTEA_HepaRG_CYP2B6: Life Technologies and Expression Analysis (LTEA) Assay for Cytochrome P450 (CYP2B6) using HepaRG (AID 2283481)
# Procedure, shortened: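 Read-out is CYP2B6 mRNA by TaqMan qRT-PCR, normalized to three housekeeping genes and fitted bidirectionally against 0.5% DMSO baseline. Human HepaRG cells received test chemicals for 48 h, top concentration 100 uM, half-log dilutions.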
# [5] = read-out: CYP2C9 (gene 1559); assay: LTEA_HepaRG_CYP2C9: Life Technologies and Expression Analysis (LTEA) Assay for CYP2C9 using HepaRG (AID 2283484)
# Procedure, shortened: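 HepaRG, 48 h dosing, 8-pt half-log series, top 100 uM, 0.5% DMSO vehicle. Read-out: CYP2C9 transcript by TaqMan qRT-PCR, housekeeping-normalized (ACTB/GAPDH/POLR2A). Gain or loss fitted vs DMSO baseline.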
# [6] = read-out: CYP2E1 (gene 1571); assay: LTEA_HepaRG_CYP2E1: Life Technologies and Expression Analysis (LTEA) Assay for CYP2E1 using HepaRG (AID 2283485)
# Procedure, shortened: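 CYP2E1 transcript was measured by TaqMan qRT-PCR in human HepaRG cultures after 48 h chemical exposure (top 100 uM, half-log steps, 0.5% DMSO vehicle). Housekeeping-gene normalization; gain or loss fitted relative to DMSO baseline.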
# [7] = read-out: CYP4A11 (gene 1579); assay: LTEA_HepaRG_CYP4A11: Life Technologies and Expression Analysis (LTEA) Assay for CYP4A11 using HepaRG (AID 2283486)
# Procedure, shortened: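 CYP4A11 transcript levels were quantified by TaqMan qRT-PCR after HepaRG human liver cells were treated for 48 hours with test chemicals (top 100 uM, half-log dilutions, 0.5% DMSO). Gain or loss of signal was fitted relative to DMSO.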
# [8] = read-out: Cytochrome P450 3A4 (Homo sapiens) (UniProt P08684); assay: LTEA_HepaRG_CYP3A4: Life Technologies and Expression Analysis (LTEA) Assay for CYP3A4 using HepaRG (AID 2283487)
# Procedure, shortened: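 HepaRG, 48 h exposure, 8-pt CRC from 100 uM (half-log), 0.5% DMSO, duplicates; serum-free induction medium. Readout: CYP3A4 mRNA, qRT-PCR, ACTB/GAPDH/POLR2A normalization. Bidirectional fit vs DMSO.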
# [9] = read-out: DNA damage-inducible transcript 3 (DDIT3), DDIT3 (gene 1649); assay: LTEA_HepaRG_DDIT3: Life Technologies and Expression Analysis (LTEA) Assay for DNA damage-inducible transcript 3 (DDIT3) using HepaRG (AID 2283488)
# Procedure, shortened: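 qRT-PCR readout (Fluidigm TaqMan), housekeeping-normalized to ACTB, GAPDH, POLR2A. HepaRG cells, 48 h exposure, 8-point half-log series from 100 uM in 0.5% DMSO, duplicates. Gain or loss of signal fitted against DMSO baseline.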
# [10] = read-out: Pro-epidermal growth factor (Homo sapiens) (UniProt P01133); assay: LTEA_HepaRG_EGF: Life Technologies and Expression Analysis (LTEA) Assay for Epidermal growth factor (EGF) using HepaRG (AID 2283489)
# Procedure, shortened: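 qRT-PCR readout of EGF transcript after 48 h chemical exposure of HepaRG cells; eight concentrations from 100 uM down in half-log steps, duplicate wells, 0.5% DMSO vehicle. Bidirectional curve fitting against DMSO baseline.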
# [11] = read-out: Early growth response protein 1 (EGR1) transcription factor, EGR1 (gene 1958); assay: LTEA_HepaRG_EGR1: Life Technologies and Expression Analysis (LTEA) Assay for Early growth response protein 1 (EGR1) transcription factor using HepaRG (AID 2283490)
# Procedure, shortened: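 HepaRG, 48 h exposure, 8-pt half-log series from 100 uM, 0.5% DMSO vehicle; EGR1 transcript by TaqMan qRT-PCR (Fluidigm array), housekeeping-normalized; bidirectional fit relative to DMSO baseline.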
# [12] = read-out: Ezrin (EZR), EZR (gene 7430); assay: LTEA_HepaRG_EZR: Life Technologies and Expression Analysis (LTEA) Assay for Ezrin (EZR) using HepaRG (AID 2283491)
# Procedure, shortened: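 Read-out is EZR transcript level by qRT-PCR, normalized to three housekeeping genes and fitted bidirectionally against the DMSO control. Human HepaRG cells received test chemicals for 48 h at eight half-log concentrations up to 100 uM in 0.5% DMSO.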
# [13] = read-out: Cytochrome P450 3A7 (Homo sapiens) (UniProt P24462); assay: LTEA_HepaRG_CYP3A7: Life Technologies and Expression Analysis (LTEA) Assay for CYP3A7 using HepaRG (AID 2283492)
# Procedure, shortened: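 CYP3A7 transcript levels were read by TaqMan qRT-PCR on Fluidigm arrays after 48 h chemical exposure of human HepaRG cells, with housekeeping-gene normalisation. Eight half-log concentrations up to 100 uM in 0.5% DMSO were tested in duplicate.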
# [14] = read-out: CYP3A5 (gene 1577); assay: LTEA_HepaRG_CYP3A5: Life Technologies and Expression Analysis (LTEA) Assay for CYP3A5 using HepaRG (AID 2283493)
# Procedure, shortened: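 qRT-PCR read-out: CYP3A5 transcript in HepaRG lysates, housekeeping-normalized (ACTB/GAPDH/POLR2A), fitted bidirectionally against 0.5% DMSO baseline. Exposure 48 h, eight half-log concentrations up to 100 uM, duplicates.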
# [15] = read-out: Fatty Acid-Binding Protein 1 (FABP1), FABP1 (gene 2168); assay: LTEA_HepaRG_FABP1: Life Technologies and Expression Analysis (LTEA) Assay for Fatty Acid-Binding Protein 1 (FABP1) using HepaRG (AID 2283494)
# Procedure, shortened: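 qRT-PCR readout of FABP1 transcript (normalized to three housekeeping genes) after 48 h chemical exposure of HepaRG cells; eight concentrations, half-log steps, max 100 uM, 0.5% DMSO vehicle; gain or loss fitted relative to DMSO baseline.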
# [16] = read-out: Cytochrome P450 4A22 (Homo sapiens) (UniProt Q5TCH4); assay: LTEA_HepaRG_CYP4A22: Life Technologies and Expression Analysis (LTEA) Assay for Cytochrome P450 4A22 (CYP4A22) using HepaRG (AID 2283495)
# Procedure, shortened: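 HepaRG, 48 h post-plating -> serum-free induction medium; dosed 48 h, duplicate, 8 conc. (100 uM top, half-log), 0.5% DMSO. Readout: CYP4A22 mRNA by qRT-PCR, ACTB/GAPDH/POLR2A normalization; gain/loss fit relative to DMSO.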
# [17] = read-out: Cytochrome P450 7A1 (Homo sapiens) (UniProt P22680); assay: LTEA_HepaRG_CYP7A1: Life Technologies and Expression Analysis (LTEA) Assay for Cytochrome P450 7A1 (CYP7A1) using HepaRG (AID 2283496)
# Procedure, shortened: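 Using 0.5% DMSO as vehicle and baseline, chemicals were tested in duplicate over an 8-point range from 100 uM on HepaRG cells for 48 h; qRT-PCR signals were normalised to ACTB, GAPDH and POLR2A.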
# [18] = read-out: Glutathione S-Transferase (GSTA2), GSTA2 (gene 2939); assay: LTEA_HepaRG_GSTA2: Life Technologies and Expression Analysis (LTEA) Assay for Glutathione S-Transferase (GSTA2) using HepaRG (AID 2283497)
# Procedure, shortened: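 qRT-PCR readout of GSTA2 transcript, normalized to three housekeeping genes, fitted bidirectionally against 0.5% DMSO baseline. Differentiated HepaRG cells received compound for 48 h at 8 concentrations (top 100 uM, half-log steps).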
# [19] = read-out: Cytochrome P450 2C19 (Homo sapiens) (UniProt P33261); assay: LTEA_HepaRG_CYP2C19: Life Technologies and Expression Analysis (LTEA) Assay for CYP2C19 using HepaRG (AID 2283482)
# Procedure, shortened: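 HepaRG, 48 h chemical exposure, 8-pt half-log series from 100 uM in 0.5% DMSO, duplicates. Readout: CYP2C19 mRNA by TaqMan qRT-PCR, housekeeping-normalized. Bidirectional fit vs DMSO baseline; phenobarbital 1mM as induction control.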
# [20] = read-out: CYP2C8 (gene 1558); assay: LTEA_HepaRG_CYP2C8: Life Technologies and Expression Analysis (LTEA) Assay for CYP2C8 using HepaRG (AID 2283483)
# Procedure, shortened: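 HepaRG (human liver line), 48 h chemical exposure, 8-pt half-log series from 100 uM, 0.5% DMSO vehicle. Readout: CYP2C8 transcript by qRT-PCR, housekeeping-normalized. Bidirectional fit vs DMSO baseline.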
# Cytochrome P450 3A4 (Homo sapiens), sequence (P08684 whole entry, looked up): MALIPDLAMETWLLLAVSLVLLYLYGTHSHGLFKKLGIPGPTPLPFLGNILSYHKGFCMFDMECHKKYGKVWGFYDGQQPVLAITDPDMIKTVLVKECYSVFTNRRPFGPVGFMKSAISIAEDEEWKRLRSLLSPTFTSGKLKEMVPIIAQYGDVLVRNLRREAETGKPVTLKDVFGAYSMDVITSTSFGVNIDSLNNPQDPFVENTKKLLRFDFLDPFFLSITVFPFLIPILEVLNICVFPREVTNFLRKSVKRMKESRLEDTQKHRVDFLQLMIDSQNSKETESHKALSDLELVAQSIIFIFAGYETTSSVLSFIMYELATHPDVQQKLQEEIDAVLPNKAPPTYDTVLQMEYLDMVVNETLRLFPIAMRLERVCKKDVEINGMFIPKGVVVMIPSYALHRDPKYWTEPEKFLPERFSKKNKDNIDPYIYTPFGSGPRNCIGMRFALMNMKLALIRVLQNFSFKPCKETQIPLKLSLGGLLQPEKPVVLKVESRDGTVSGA
# Cytochrome P450 2C19 (Homo sapiens), sequence (P33261 whole entry, looked up): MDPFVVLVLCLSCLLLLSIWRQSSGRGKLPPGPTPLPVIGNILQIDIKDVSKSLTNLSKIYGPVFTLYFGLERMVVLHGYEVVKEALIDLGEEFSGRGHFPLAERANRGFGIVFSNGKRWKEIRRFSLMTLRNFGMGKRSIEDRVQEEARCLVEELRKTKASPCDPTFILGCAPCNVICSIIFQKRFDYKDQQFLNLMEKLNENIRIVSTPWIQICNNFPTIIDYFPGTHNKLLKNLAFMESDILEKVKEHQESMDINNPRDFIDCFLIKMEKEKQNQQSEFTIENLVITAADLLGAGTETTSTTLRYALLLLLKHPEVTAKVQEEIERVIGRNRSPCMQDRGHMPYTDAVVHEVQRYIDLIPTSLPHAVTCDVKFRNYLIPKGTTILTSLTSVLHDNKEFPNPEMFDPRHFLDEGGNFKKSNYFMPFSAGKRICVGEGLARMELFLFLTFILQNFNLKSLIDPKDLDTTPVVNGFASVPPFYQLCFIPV
# Cytochrome P450 3A7 (Homo sapiens), sequence (P24462 whole entry, looked up): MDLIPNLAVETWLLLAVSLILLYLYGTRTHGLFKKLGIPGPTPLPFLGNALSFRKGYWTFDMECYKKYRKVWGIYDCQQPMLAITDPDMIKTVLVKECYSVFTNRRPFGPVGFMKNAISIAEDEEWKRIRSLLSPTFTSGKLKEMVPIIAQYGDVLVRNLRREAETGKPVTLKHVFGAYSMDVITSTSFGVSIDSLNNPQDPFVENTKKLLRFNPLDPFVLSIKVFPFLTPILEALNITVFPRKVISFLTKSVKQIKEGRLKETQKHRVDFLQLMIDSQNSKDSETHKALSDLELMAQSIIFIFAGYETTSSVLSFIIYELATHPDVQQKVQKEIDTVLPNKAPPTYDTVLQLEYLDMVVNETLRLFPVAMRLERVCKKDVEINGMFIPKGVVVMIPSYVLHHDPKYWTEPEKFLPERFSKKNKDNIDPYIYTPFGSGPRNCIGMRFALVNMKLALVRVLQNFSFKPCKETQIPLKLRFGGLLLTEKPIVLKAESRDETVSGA
smiles,measurement,setting,value
O=C(OCCCCCOC(=O)c1ccccc1)c1ccccc1,outcome,[1],inactive
same,AC50,[2],1.58 µM (active)
same,AC50,[3],0.942 µM (active)
same,AC50,[4],0.969 µM (active)
same,outcome,[5],inactive
same,outcome,[6],inactive
same,AC50,[7],1.94 µM (active)
same,outcome,[8],inactive
same,AC50,[9],1.38 µM (active)
same,AC50,[10],2.17 µM (active)
same,outcome,[11],inactive
same,outcome,[12],inactive
same,AC50,[13],2.31 µM (active)
same,outcome,[14],inactive
same,outcome,[15],inactive
same,AC50,[16],2.98 µM (active)
same,outcome,[17],inactive
same,outcome,[18],inactive
O=C(N[C@@H](Cc1ccccc1)[C@@H](O)C(=O)N1C[C@@H](O)[C@@H](O)C1)c1cc2cc(Cl)ccc2[nH]1,outcome,[1],inactive
same,AC50,[2],74.1 µM (active)
same,outcome,[3],inactive
same,AC50,[19],4.24 µM (active)
same,outcome,[20],inactive
same,outcome,[6],inactive
same,AC50,[7],89.9 µM (active)
same,outcome,[8],inactive
same,AC50,[9],73.1 µM (active)
same,outcome,[10],inactive
same,outcome,[11],inactive
same,AC50,[12],9.92 µM (active)
same,AC50,[13],12.6 µM (active)
same,outcome,[14],inactive
same,outcome,[15],inactive
same,AC50,[16],14.3 µM (active)
same,outcome,[17],inactive
Cc1cccc(Nc2cc(Cl)nc(SCC(=O)O)n2)c1C,outcome,[1],inactive
same,outcome,[2],inactive
same,outcome,[3],inactive
same,AC50,[19],50 µM (active)
same,AC50,[20],50 µM (active)
same,AC50,[6],22.3 µM (active)
same,AC50,[7],4.63 µM (active)
same,outcome,[9],inactive
same,outcome,[10],inactive
same,outcome,[11],inactive
same,outcome,[12],inactive
same,outcome,[14],inactive
same,AC50,[15],16.7 µM (active)
same,AC50,[16],16.7 µM (active)
same,AC50,[17],19.5 µM (active)
CCCCCCCCCCO,outcome,[1],inactive
same,outcome,[2],inactive
same,outcome,[3],inactive
same,outcome,[4],inactive
same,outcome,[5],inactive
same,outcome,[6],inactive
same,outcome,[7],inactive
same,outcome,[8],inactive
same,outcome,[9],inactive
same,outcome,[10],inactive
same,outcome,[11],inactive
same,outcome,[12],inactive
same,outcome,[13],inactive
same,outcome,[14],inactive
same,outcome,[15],inactive
same,outcome,[16],inactive
same,outcome,[17],inactive
OC[C@@H](O)[C@@H](O)[C@H](O)[C@H](O)CO,outcome,[1],inactive
same,outcome,[2],inactive
same,outcome,[3],inactive
same,outcome,[19],inactive
same,outcome,[20],inactive
same,outcome,[6],inactive
same,outcome,[7],inactive
same,outcome,[8],inactive
same,outcome,[9],inactive
same,outcome,[10],inactive
same,outcome,[11],inactive
same,outcome,[12],inactive
same,outcome,[13],inactive
same,outcome,[14],inactive
same,outcome,[15],inactive
same,outcome,[16],inactive
same,outcome,[17],inactive
CC1=C(/C=C/C(C)=C/C=C/C(C)=C/CO)C(C)(C)CCC1,outcome,[1],inactive
same,outcome,[2],inactive
same,outcome,[3],inactive
same,AC50,[4],26.7 µM (active)
same,AC50,[6],52.2 µM (active)
same,AC50,[7],15.5 µM (active)
same,AC50,[8],23.6 µM (active)
same,outcome,[9],inactive
same,AC50,[10],52.2 µM (active)
same,outcome,[11],inactive
same,outcome,[12],inactive
same,outcome,[13],inactive
same,outcome,[14],inactive
same,AC50,[15],26.3 µM (active)
same,AC50,[16],22.2 µM (active)
same,AC50,[17],21.9 µM (active)
FC(F)(F)C(F)(F)C(F)(F)C(F)(F)C(F)(F)C(F)(F)CCI,outcome,[1],inactive
same,outcome,[2],inactive
same,outcome,[3],inactive
same,outcome,[19],inactive
same,outcome,[20],inactive
same,outcome,[6],inactive
same,outcome,[7],inactive
same,outcome,[8],inactive
same,outcome,[9],inactive
same,outcome,[10],inactive
same,outcome,[11],inactive
same,outcome,[12],inactive
same,outcome,[13],inactive
same,outcome,[14],inactive
same,outcome,[15],inactive
same,outcome,[16],inactive
same,outcome,[17],inactive
same,outcome,[18],inactive
